Measurements from PubChem BioAssay AID1259341 (Broad Institute, 2017).

Target: Caspase recruitment domain-containing protein 9 (Homo sapiens) + E3 ubiquitin-protein ligase TRIM62 (Homo sapiens) (UniProt Q9H257+Q9BVG3)
Assay: CARD9/TRIM62 protein interaction inhibitors – cell lysate, HEK293FT lysates, Luminex bead ELISA, primary screen (AID 1259341);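 further: PE anti-Flag signal of Flag-CARD9 captured by myc-TRIM62 beads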
Details: PE fluorescence, stronger effect = lower value, concentration not given here;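 active means activity change under -35% in any replicate well, with more than 20 beads read in that well; inactive means the rest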

Caspase recruitment domain-containing protein 9 (Homo sapiens) + E3 ubiquitin-protein ligase TRIM62 (Homo sapiens), sequence (Q9BVG3 whole entry, looked up, the tested form may be a part): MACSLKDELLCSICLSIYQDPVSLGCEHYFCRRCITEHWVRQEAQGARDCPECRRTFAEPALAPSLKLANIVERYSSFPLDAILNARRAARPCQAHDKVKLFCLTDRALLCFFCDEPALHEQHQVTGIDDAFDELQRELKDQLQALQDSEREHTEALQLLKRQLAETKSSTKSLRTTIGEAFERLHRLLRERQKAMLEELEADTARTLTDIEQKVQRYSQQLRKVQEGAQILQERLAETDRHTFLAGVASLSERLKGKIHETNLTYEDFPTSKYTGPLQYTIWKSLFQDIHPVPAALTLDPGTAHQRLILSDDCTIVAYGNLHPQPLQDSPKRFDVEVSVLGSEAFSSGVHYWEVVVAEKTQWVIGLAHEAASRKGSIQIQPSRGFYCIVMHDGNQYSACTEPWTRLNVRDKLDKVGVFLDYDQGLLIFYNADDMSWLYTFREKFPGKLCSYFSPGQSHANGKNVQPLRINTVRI
Caspase recruitment domain-containing protein 9 (Homo sapiens) + E3 ubiquitin-protein ligase TRIM62 (Homo sapiens), sequence (Q9H257 whole entry, looked up, the tested form may be a part): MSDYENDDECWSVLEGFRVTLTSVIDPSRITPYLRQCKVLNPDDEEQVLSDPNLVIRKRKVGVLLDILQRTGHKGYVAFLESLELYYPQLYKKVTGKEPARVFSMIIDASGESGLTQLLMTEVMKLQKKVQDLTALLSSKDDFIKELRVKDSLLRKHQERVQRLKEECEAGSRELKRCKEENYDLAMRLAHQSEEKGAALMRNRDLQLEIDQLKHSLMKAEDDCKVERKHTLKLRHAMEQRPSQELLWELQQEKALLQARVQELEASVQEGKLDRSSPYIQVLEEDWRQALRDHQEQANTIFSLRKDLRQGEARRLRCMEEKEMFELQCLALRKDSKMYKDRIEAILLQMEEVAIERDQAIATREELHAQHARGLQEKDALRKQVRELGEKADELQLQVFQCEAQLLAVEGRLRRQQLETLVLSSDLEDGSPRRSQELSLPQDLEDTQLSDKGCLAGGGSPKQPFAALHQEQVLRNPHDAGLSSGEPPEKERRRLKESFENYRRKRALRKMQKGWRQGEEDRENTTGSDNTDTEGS

Activity change, negative = inhibition, inactive:
COc1ccc(-n2c(C)c3c(OC)cccc(=O)c3c2C)cc1 3.94%
Cn1ncc2c(NNC(=O)c3cc(O)cc(O)c3)ncnc21 1.25%
O=C(NCCCN1CCOCC1)c1cc(-c2ccco2)nc2ccccc12 -23.9%
O=C1c2cccnc2C(=O)N1Cc1ccc(S(=O)(=O)NCc2ccco2)cc1 29.2%
O=C(Nc1ccc(OCC(=O)N2CCOCC2)cc1)c1cncc(Br)c1 -1.75%
CCN(CCNC(=O)C1CCN(S(=O)(=O)c2c(C)noc2C)CC1)c1ccccc1 -0.84%
O=C(Nc1nncs1)c1cc(-c2ccco2)nc2ccccc12 -5.26%
N#Cc1c2ccc(OCC(=O)NCc3ccco3)cc2n2ccccc12 0.334%
Cc1ccc(S(=O)(=O)Nc2ccc3c(c2)C(=O)N([C@H](C)CO)C[C@H](C)[C@@H](CN(C)CC2CCCCC2)OCCCC[C@H](C)O3)cc1 4.51%
CS(=O)(=O)N1CCN(c2ccc([N+](=O)[O-])c(SCc3ccco3)c2)CC1 -5.97%
Cc1ncnc(N2CCC(c3nccn3Cc3cccnc3)CC2)c1C -10.5%
COCC(=O)n1nc(-c2ccco2)nc1NCc1cccs1 -2.31%
O=C(NCc1ccco1)c1ccc(S(=O)(=O)N2CCOCC2)cc1 19.9%
Cc1cccc(Nc2nc(C(=O)Nc3cc(F)ccc3F)nc3ccccc23)c1 1.63%
FC(F)(F)c1cc(Cl)c2nnc(C(F)(F)Cl)n2c1 1.08%
COc1ccc(S(=O)(=O)N2CCOCC2)cc1NC(=O)c1cccc(-n2cccc2)c1 -8.72%
CCC12CCCN3CCc4c(n(c5ccccc45)C(O)(C(=O)OC)C1)C32 (stereo unspecified) -2.25%
CCOC(=O)C1CCN(C(=O)CN(Cc2ccccc2)S(C)(=O)=O)CC1 -5.24%
N#Cc1c2c(c(NCc3ccco3)n3c1nc1ccccc13)CCC2 5.44%
CN(Cc1ccco1)S(=O)(=O)c1nnc(NC(=O)c2ccccc2)s1 13.7%
O=C(O)Cc1c[nH]c2cccc(O)c12 0.751%
COC[C@]1(O)CCN(C(=O)CCN(C)S(C)(=O)=O)CC1(C)C -0.387%
Cc1ccc(-c2nc(C)sc2CC(=O)NCc2ccco2)cc1 -1.34%
N#Cc1c(N)oc(-c2ccco2)c1-c1ccco1 -6.71%
O=C(Nc1nc(-c2nc3ccccc3s2)cs1)c1ccco1 1.21%
Cc1[nH]c2ccc(Cl)cc2c(=O)c1CN1CCCC1 0.531%
O=c1oc(/C=C/c2ccc([N+](=O)[O-])s2)nc2ccccc12 -7%
Cc1cc(C(=O)Nc2nc3c(s2)CCc2ccccc2-3)no1 3.92%
O=C(Nc1ccc2oc(-c3ccncc3)nc2c1)c1ccc2c(c1)OCO2 -8.29%
N#Cc1c(-c2ccco2)cc(-c2cccnc2)nc1N 0.372%
NC(=O)C1(N2CCCCC2)CCN(c2ccc(NC(=O)c3ccccc3F)cc2C(=O)O)CC1 -30%
Cc1cnc(C)c(N2CCN(C(=O)[C@H]3CC[C@@H](N)C3)CC2)n1 2.01%
O=C(Nc1ccc2oc(-c3cccnc3)nc2c1)c1ccc2c(c1)OCCO2 4.18%
O=C(O)c1ccccc1/C=N/NC(=O)c1cc(-c2ccco2)nc2ccccc12 -9.37%
COc1c(C(=O)O)csc1Br -20.4%
CC(=O)Nc1ccc2nc3c(=O)n(C)c(=O)n(C)c3nc2c1 3.76%
